# From PMC7862700, “An all-to-all approach to the identification of sequence-specific readers for epigenetic DNA modifications on cytosine”
# Columns and labels:
# Test in all cases: DAPPL (digital affinity profiling via proximity ligation, sequencing); 10 mM Tris-HCl pH 7.5, 50 mM NaCl, 1 mM DTT, 4% glycerol, room temperature, 30 min; GST-TFs on glutathione beads, 16-mer random dsDNA library, 0.1% formaldehyde crosslink after washing; high values mean tight binding
# FLI1 = biological target: T1, FLI1 (Homo sapiens, UniProt Q01543 1-452); conditions: protein: recombinant; tags: N-terminal GST; dsDNA, one strand shown
# T1 sequence: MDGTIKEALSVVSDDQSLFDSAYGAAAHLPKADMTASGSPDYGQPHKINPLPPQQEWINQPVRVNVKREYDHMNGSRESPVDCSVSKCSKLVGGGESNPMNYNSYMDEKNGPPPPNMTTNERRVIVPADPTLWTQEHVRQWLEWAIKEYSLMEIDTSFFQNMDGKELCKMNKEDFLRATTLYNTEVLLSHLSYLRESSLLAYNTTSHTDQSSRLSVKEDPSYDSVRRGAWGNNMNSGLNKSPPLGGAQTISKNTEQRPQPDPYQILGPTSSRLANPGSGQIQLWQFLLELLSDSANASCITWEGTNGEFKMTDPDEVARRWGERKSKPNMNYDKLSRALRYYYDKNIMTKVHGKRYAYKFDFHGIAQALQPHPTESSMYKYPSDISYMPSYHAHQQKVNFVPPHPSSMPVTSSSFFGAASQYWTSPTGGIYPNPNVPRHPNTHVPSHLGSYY
# Method in brief: (§1)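 Binding signal is defined as a hexamer's read frequency for one factor over its frequency for the tag-only sample. To obtain reads, GST-fused human transcription factors were expressed in yeast, captured on glutathione beads, barcoded with DNA and pooled with that sample. Pools met 200 nmole of a 16-mer random double-stranded DNA library in Tris/NaCl/DTT/glycerol buffer for 30 min at room temperature before washing, 0.1% formaldehyde crosslinking, proximity ligation (BsaI/T4 ligase, 1 h, 37 °C), PCR and Illumina NextSeq500 sequencing.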
# ELK1 = biological target: T2, ELK1 (Homo sapiens, UniProt P19419 1-428); conditions: protein: recombinant; tags: N-terminal GST; dsDNA, one strand shown
# T2 sequence: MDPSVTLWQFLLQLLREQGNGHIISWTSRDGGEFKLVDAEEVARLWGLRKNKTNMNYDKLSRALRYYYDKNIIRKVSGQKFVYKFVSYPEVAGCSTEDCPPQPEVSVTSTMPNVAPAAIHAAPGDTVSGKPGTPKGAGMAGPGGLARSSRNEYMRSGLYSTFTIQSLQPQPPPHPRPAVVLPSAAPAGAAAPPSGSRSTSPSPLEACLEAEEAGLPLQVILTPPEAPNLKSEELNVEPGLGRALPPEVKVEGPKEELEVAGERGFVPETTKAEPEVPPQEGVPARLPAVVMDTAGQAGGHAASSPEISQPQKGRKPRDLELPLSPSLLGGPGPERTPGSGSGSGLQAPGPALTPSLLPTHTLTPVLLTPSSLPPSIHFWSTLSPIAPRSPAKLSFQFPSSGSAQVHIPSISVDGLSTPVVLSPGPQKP
# Method in brief: as §1
# GABPA = biological target: T3, GABPA (Homo sapiens, UniProt Q06546 1-454); conditions: protein: recombinant; tags: N-terminal GST; dsDNA, one strand shown
# T3 sequence: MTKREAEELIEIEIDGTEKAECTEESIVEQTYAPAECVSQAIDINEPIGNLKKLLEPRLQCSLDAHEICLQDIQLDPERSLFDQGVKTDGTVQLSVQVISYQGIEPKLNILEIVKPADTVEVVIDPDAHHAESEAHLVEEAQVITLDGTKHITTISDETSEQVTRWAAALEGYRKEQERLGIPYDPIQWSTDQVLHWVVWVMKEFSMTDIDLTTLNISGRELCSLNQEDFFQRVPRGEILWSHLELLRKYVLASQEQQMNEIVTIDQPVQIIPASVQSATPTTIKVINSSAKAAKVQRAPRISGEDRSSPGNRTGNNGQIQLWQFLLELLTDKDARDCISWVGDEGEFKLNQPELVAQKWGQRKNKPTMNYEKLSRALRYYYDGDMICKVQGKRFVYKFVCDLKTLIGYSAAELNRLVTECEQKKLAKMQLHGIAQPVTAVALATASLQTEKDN
# Method in brief: as §1
# ERG = biological target: T4, ERG (Homo sapiens, UniProt P11308 1-479); conditions: protein: recombinant; tags: N-terminal GST; dsDNA, one strand shown
# T4 sequence: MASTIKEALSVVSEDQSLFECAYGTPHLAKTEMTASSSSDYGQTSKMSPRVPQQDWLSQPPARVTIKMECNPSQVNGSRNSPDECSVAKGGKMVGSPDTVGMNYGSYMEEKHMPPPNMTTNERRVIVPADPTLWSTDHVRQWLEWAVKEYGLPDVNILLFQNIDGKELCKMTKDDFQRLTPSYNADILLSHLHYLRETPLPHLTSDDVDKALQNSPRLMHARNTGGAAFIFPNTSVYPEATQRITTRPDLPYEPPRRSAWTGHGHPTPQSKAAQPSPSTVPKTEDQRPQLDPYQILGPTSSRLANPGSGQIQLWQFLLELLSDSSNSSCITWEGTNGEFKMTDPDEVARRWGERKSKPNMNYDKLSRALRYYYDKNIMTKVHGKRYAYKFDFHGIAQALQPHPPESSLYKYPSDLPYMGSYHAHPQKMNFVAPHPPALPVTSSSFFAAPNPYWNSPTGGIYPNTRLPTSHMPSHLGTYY
# Method in brief: as §1
# ELF1 = ELF1 (Homo sapiens, UniProt P32519 1-619); conditions: protein: recombinant; tags: N-terminal GST; dsDNA, one strand shown
# Method in brief: as §1
# EHF = biological target: T5, EHF (Homo sapiens, UniProt Q9NZC4 1-300); conditions: protein: recombinant; tags: N-terminal GST; dsDNA, one strand shown
# T5 sequence: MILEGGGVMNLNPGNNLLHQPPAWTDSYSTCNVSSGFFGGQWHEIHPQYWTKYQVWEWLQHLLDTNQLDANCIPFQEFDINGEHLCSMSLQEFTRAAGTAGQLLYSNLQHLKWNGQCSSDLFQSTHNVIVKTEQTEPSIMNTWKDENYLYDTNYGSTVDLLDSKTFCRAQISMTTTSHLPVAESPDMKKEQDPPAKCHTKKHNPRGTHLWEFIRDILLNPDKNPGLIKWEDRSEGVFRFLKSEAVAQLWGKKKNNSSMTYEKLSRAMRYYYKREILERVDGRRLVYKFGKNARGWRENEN
# Method in brief: as §1
# SPI1 = SPI1 (Homo sapiens, UniProt P17947 1-270); conditions: protein: recombinant; tags: N-terminal GST; dsDNA, one strand shown
# Method in brief: as §1
# SPIB = SPIB (Homo sapiens, UniProt Q01892 1-262); conditions: protein: recombinant; tags: N-terminal GST; dsDNA, one strand shown
# Method in brief: as §1
# ELK3 = biological target: T6, ELK3 (Homo sapiens, UniProt P41970 1-407); conditions: protein: recombinant; tags: N-terminal GST; dsDNA, one strand shown
# T6 sequence: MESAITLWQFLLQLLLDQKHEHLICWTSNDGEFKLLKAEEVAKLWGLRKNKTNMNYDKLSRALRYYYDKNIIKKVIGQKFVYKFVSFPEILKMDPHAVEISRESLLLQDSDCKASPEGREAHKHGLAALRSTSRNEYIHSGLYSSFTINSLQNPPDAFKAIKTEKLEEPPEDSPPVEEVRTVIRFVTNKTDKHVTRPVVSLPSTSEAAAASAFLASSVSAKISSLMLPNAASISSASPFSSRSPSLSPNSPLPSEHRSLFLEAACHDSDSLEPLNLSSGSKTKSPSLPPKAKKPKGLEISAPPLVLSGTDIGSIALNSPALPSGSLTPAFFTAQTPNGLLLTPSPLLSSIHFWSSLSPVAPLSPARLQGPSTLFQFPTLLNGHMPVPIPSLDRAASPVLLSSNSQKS
# Method in brief: as §1
# FEV = biological target: T7, FEV (Homo sapiens, UniProt Q99581 1-238); conditions: protein: recombinant; tags: N-terminal GST; dsDNA, one strand shown
# T7 sequence: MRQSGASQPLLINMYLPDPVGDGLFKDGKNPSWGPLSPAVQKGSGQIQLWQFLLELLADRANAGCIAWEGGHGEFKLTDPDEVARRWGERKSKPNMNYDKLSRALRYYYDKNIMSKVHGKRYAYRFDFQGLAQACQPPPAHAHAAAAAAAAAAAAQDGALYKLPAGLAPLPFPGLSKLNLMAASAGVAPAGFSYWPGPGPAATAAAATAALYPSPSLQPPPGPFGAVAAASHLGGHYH
# Method in brief: as §1
# ETV5 = ETV5 (Homo sapiens, UniProt P41161 1-510); conditions: protein: recombinant; tags: N-terminal GST; dsDNA, one strand shown
# Method in brief: as §1
# HSF1 = HSF1 (Homo sapiens, UniProt Q00613 1-529); conditions: protein: recombinant; tags: N-terminal GST; chain copies: 3; dsDNA, one strand shown
# Method in brief: as §1
# SPIC = biological target: T8, SPIC (Homo sapiens, UniProt Q8N5J4 1-248); conditions: protein: recombinant; tags: N-terminal GST; dsDNA, one strand shown
# T8 sequence: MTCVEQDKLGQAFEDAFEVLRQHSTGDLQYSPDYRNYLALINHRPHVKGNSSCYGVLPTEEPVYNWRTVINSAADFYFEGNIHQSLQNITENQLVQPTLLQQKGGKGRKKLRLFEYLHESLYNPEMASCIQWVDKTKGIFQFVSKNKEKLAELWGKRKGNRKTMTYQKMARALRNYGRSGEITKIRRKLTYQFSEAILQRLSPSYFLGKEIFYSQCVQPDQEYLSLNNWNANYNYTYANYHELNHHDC
# Method in brief: as §1
# ELF4 = ELF4 (Homo sapiens, UniProt Q99607 1-663); conditions: protein: recombinant; tags: N-terminal GST; dsDNA, one strand shown
# Method in brief: as §1
# ELK4 = biological target: T9, ELK4 (Homo sapiens, UniProt P28324-2 1-405); conditions: protein: recombinant; tags: N-terminal GST; dsDNA, one strand shown
# T9 sequence: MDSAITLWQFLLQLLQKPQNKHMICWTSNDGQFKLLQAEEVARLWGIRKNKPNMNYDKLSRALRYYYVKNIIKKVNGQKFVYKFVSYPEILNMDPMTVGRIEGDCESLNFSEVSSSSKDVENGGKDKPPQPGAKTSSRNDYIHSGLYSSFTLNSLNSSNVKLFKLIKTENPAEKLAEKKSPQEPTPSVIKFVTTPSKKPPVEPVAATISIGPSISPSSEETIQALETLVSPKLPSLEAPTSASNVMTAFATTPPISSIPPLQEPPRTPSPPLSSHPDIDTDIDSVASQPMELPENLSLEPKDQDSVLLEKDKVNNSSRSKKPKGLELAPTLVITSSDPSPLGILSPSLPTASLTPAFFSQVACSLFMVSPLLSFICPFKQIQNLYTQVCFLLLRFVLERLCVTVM
# Method in brief: as §1
# ELF3 = biological target: T10, ELF3 (Homo sapiens, UniProt P78545 1-371); conditions: protein: recombinant; tags: N-terminal GST; dsDNA, one strand shown
# T10 sequence: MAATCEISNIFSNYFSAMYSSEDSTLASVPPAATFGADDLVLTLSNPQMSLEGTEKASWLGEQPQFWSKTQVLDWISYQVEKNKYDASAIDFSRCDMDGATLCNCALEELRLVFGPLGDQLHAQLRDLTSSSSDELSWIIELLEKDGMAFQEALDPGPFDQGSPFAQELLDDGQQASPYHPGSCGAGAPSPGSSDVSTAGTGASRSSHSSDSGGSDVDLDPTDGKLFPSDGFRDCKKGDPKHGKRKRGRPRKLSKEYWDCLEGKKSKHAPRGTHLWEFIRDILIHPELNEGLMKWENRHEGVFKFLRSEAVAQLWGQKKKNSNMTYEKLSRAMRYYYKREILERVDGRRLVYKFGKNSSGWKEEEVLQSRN
# Method in brief: as §1
# CRX = CRX (Homo sapiens, UniProt O43186 1-299); conditions: protein: recombinant; tags: N-terminal GST; dsDNA, one strand shown
# Method in brief: as §1
# ETV1 = ETV1 (Homo sapiens, UniProt P50549 1-477); conditions: protein: recombinant; tags: N-terminal GST; dsDNA, one strand shown
# Method in brief: as §1
# Chain of ELF1 (P32519 whole entry): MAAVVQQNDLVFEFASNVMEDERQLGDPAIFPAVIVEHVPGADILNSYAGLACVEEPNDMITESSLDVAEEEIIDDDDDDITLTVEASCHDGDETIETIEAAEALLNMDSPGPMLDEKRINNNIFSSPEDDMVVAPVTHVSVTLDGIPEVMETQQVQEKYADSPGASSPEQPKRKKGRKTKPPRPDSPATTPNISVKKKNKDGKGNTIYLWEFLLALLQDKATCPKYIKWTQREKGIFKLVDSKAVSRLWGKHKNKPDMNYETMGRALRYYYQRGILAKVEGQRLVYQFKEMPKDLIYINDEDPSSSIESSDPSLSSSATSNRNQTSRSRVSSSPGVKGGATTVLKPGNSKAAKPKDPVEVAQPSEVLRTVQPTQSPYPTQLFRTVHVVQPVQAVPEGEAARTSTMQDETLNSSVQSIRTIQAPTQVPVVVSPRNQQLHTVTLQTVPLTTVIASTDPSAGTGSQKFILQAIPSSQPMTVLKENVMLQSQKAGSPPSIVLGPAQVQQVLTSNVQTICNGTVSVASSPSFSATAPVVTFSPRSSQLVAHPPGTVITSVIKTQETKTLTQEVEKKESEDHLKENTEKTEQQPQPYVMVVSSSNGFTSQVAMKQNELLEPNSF
# Chain of ETV1 (P50549 whole entry): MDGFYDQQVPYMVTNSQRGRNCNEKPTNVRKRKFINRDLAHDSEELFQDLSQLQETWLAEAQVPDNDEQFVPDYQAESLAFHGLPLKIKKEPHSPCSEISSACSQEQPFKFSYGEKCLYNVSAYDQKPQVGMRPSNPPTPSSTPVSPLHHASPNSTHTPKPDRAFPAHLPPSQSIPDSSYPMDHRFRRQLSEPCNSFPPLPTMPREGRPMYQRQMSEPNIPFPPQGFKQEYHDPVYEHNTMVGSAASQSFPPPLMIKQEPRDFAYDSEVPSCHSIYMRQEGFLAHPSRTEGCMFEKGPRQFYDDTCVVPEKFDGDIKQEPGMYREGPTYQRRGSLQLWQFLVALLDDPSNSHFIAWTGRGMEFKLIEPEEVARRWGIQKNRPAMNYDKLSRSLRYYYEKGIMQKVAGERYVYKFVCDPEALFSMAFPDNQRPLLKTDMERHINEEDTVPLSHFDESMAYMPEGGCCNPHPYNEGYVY
# Chain of HSF1 (Q00613 whole entry): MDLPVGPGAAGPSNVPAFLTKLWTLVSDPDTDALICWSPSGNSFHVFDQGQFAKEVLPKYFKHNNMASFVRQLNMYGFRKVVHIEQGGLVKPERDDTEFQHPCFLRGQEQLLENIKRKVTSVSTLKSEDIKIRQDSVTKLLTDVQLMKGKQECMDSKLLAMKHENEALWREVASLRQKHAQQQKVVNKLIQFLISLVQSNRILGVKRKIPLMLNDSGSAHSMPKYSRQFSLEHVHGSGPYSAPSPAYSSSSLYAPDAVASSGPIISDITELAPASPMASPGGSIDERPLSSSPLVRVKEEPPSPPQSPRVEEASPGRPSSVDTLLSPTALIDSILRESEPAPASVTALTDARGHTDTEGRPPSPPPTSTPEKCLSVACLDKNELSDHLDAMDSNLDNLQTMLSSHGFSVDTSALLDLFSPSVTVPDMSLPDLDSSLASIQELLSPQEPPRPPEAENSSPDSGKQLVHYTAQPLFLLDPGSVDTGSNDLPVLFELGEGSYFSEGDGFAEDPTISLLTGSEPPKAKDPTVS
# Chain of ETV5 (P41161 whole entry): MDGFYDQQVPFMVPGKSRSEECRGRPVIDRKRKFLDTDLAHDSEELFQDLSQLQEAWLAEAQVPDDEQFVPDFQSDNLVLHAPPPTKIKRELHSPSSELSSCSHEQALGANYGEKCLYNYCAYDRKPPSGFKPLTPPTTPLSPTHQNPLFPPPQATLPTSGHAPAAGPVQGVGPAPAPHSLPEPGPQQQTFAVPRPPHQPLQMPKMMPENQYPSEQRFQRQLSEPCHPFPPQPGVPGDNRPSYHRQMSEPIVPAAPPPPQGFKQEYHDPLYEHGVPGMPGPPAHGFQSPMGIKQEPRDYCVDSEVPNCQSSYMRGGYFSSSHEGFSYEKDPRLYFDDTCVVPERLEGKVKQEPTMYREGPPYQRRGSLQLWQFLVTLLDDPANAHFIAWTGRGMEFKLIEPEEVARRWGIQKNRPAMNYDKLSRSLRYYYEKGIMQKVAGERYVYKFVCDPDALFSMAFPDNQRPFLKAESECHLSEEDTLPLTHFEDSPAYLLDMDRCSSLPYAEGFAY
# Chain of CRX (O43186 whole entry): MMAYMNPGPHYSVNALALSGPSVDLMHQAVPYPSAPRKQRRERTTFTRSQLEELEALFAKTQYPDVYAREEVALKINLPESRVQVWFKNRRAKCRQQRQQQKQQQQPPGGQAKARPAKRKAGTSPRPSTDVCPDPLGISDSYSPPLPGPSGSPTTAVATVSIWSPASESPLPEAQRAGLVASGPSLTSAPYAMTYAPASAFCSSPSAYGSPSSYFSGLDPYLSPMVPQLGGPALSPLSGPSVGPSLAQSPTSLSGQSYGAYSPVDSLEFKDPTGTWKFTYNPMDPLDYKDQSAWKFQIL
# Chain of ELF4 (Q99607 whole entry): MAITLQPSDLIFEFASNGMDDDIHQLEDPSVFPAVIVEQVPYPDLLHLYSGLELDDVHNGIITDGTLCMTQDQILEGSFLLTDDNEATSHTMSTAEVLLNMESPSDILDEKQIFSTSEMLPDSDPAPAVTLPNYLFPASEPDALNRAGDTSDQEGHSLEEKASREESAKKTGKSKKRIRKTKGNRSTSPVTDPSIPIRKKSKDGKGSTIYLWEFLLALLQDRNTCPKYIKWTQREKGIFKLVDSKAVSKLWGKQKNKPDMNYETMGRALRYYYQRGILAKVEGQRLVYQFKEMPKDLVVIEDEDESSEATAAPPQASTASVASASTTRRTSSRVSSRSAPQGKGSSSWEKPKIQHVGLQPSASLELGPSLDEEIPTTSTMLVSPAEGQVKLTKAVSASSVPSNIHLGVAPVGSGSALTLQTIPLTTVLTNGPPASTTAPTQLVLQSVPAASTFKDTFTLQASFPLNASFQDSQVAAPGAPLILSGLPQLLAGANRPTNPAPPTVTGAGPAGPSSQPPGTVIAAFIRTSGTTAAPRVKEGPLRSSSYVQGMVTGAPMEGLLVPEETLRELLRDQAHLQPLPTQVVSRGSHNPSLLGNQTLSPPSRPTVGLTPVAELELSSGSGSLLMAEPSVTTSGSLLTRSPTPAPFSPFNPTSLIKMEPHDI
# Chain of SPIB (Q01892 whole entry): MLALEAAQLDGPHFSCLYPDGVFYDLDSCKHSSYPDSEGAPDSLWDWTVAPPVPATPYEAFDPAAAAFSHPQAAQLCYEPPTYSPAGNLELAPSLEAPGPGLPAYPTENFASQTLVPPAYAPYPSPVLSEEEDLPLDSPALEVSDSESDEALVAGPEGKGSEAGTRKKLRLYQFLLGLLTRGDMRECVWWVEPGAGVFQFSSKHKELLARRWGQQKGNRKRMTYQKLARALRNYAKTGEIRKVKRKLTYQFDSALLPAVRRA
sequence,measurement,setting,value
TCCCGA,binding signal,FLI1,"1.39 fold enrichment (6-mer frequency, TF over GST control)"
same,binding signal,ELK1,"1.23 fold enrichment (6-mer frequency, TF over GST control)"
same,binding signal,GABPA,"1.47 fold enrichment (6-mer frequency, TF over GST control)"
same,binding signal,ERG,"1.27 fold enrichment (6-mer frequency, TF over GST control)"
same,binding signal,ELF1,"1.31 fold enrichment (6-mer frequency, TF over GST control)"
same,binding signal,EHF,"1.36 fold enrichment (6-mer frequency, TF over GST control)"
same,binding signal,SPI1,"1.37 fold enrichment (6-mer frequency, TF over GST control)"
same,binding signal,SPIB,"1.41 fold enrichment (6-mer frequency, TF over GST control)"
same,binding signal,ELK3,"1.35 fold enrichment (6-mer frequency, TF over GST control)"
same,binding signal,FEV,"1.31 fold enrichment (6-mer frequency, TF over GST control)"
same,binding signal,ETV5,"1.37 fold enrichment (6-mer frequency, TF over GST control)"
same,binding signal,HSF1,"2.34 fold enrichment (6-mer frequency, TF over GST control)"
same,binding signal,SPIC,"1.36 fold enrichment (6-mer frequency, TF over GST control)"
same,binding signal,ELF4,"1.25 fold enrichment (6-mer frequency, TF over GST control)"
same,binding signal,ELK4,"1.42 fold enrichment (6-mer frequency, TF over GST control)"
same,binding signal,ELF3,"1.26 fold enrichment (6-mer frequency, TF over GST control)"
same,binding signal,CRX,"1.59 fold enrichment (6-mer frequency, TF over GST control)"
same,binding signal,ETV1,"1.29 fold enrichment (6-mer frequency, TF over GST control)"
